Compounds with a hit are over-represented: about 1.1% of the library has one in this group of screens.
RGS4 inhibitor = Inhibitors of Regulator of G Protein Signaling (RGS) 4: qHTS; Regulator of G-protein signaling 4 (Homo sapiens), P49798; Transcreener GDP fluorescence polarization, RGS4-accelerated GTP hydrolysis; Potency, µM (highest dose often 114 µM), most hits filed as inhibitors; hit rate 0.039% among 390,000; also: nearly all actives have a fitted effect of over 75% in size
Target sequence (P49798 whole entry, looked up): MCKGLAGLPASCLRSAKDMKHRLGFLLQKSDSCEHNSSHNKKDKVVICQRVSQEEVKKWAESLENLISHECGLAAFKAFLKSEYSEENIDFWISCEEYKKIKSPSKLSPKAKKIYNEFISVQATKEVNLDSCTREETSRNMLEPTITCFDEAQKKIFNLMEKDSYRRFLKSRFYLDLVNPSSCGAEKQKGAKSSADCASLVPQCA
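MLSMR compounds (23 nl, pin-transferred) preincubated 10 min at room temperature with a 500nM (2x) first reagent, then RGS4 at 900nM (2x) plus Transcreener GDP mix added; fluorescence polarization (620/688 nm) read before and after 90 min at 30 °C.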
p53 reactivation = qHTS assay for re-activators of p53 using a Luc reporter; AID 504706, 2011; hit rate 0.063% among 320,000; H1299 p53-A138V BP100-luciferase reporter, luminescence, 24 h; Potency, µM (titrated, usually from 92.2 µM), most hits filed as activators; also: nearly all actives have a fitted effect of over 45% in size
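H1299 (p53-null), stable ts p53-A138V + BP100-Luc; 1000 cells/well, Opti-MEM/10% FBS; cpd 4 pt, 1:5; 24 h, 37 deg C, 5% CO2; detection reagent 10 min RT; luminescence.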
PTHR1 ag = qHTS for PTHR1 Agonists: Primary Screen; Potency, µM (top dose mostly 115 µM), usual class: activators; HEK293 GP2 PTHR1 cells, GloSensor cAMP luminescence, 1 h; hit rate 0.075% among 410,000; Parathyroid hormone/parathyroid hormone-related peptide receptor (Homo sapiens), Q03431; also: nearly all actives have a fitted effect of over 55% in size
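HEK-293-derived GP2 cells expressing PTHR1 and a GloSensor cAMP reporter, 3,000/well, plated overnight, given luciferin plus IBMX (each 0.5 mM as added) for 1 h at 37 °C, then compound for 1 h at 37 °C. Luminescence was read after 15 min at room temperature.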
LDHA inh = qHTS assay for inhibitors of human lactate dehydrogenase | hit rate 0.15% among 480,000 | activity change, % (values are at about 110 or 230 µM) | purified LDHA, NADH/diaphorase-resazurin fluorescence; hits give low values | L-lactate dehydrogenase A chain (Homo sapiens), P00338; in the data active = activity change below about -30%; inconclusive = mostly about -25% to -30%
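Human LDH5 at 2 nM final in Tris HCl pH 7.4 with 0.06 mM NADH and 0.2 mM pyruvate, reacted 5 minutes at room temperature. Remaining NADH coupled via diaphorase/resazurin; resorufin fluorescence read at 0 and 20 minutes, normalized to enzyme-free and DMSO wells.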
BRCA1 expr act = qHTS Assay to Identify Small Molecule Activators of BRCA1 Expression; MCF7-BRCA1-FFLuc reporter, luminescence, 48 h; response scale: scaled: vehicle 0%, 10 µM genistein 100%; Potency, µM (top dose mostly 46.1 µM), actives largely listed as activators; hit rate 1.1% among 380,000; AID 624202, 2012; also: nearly all actives have a fitted effect of over 80% in size
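Using MCF7 cells harboring a BRCA1 firefly luciferase reporter, plated 2 h before compound pinning, the screen measured luminescence after 48 h incubation. Responses were normalized to DMSO and 10 microM genistein, then fitted for concentration-effect.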
Numbers stand for hits. Unless noted, calls follow the shape of the dose curve; as a rule, active = well fitted curve in the direction sought with a large enough effect; inconclusive = small, poorly fitted or top-dose-only effect, or another doubt; inactive = no such curve, though single readings can be large; an effect the other way counts as inactive or inconclusive.

O=C(Nc1nccs1)c1ccc(-c2ccccc2[N+](=O)[O-])o1 was read as RGS4 inhibitor inactive, p53 reactivation inactive, PTHR1 ag inactive, LDHA inh inactive and BRCA1 expr act 3.5µM.
For O=C(CSc1ccc2ccccc2c1)c1ccc[nH]1 the results were LDHA inh inactive.
`O=C(NC1=NCCS1)c1ccc(C(F)(F)F)cc1` gave RGS4 inhibitor inactive, p53 reactivation inactive, PTHR1 ag inactive, LDHA inh inactive and BRCA1 expr act 4µM.
For O=C(CSc1nnc2ccccn12)Nc1cccc(-c2nc3ccccc3s2)c1 the results were RGS4 inhibitor inactive, p53 reactivation inconclusive, PTHR1 ag inactive, LDHA inh inactive and BRCA1 expr act 5µM.
`O=C(Cc1c[nH]c2ccccc12)N1CCN(S(=O)(=O)c2cccc(F)c2)CC1` gave LDHA inh inactive.
For Nc1c(S(=O)(=O)O)cc(Nc2ccc(Nc3nc(Cl)nc(Nc4ccc(S(=O)(=O)O)cc4)n3)c(S(=O)(=O)O)c2)c2c1C(=O)c1ccccc1C2=O the results were RGS4 inhibitor 19µM, LDHA inh inactive and BRCA1 expr act inactive.
Screening Cc1ccc(CN2CCC(CNC(=O)Nc3cn(CC(C)C)c(=O)c4ccccc34)C2)cc1 (configuration not stated) returned LDHA inh inactive.
`c1ccc(N2CC3CCc4ccccc4C3=N2)cc1` (configuration not stated) gave RGS4 inhibitor inactive, p53 reactivation 45µM, PTHR1 ag inactive, LDHA inh inactive and BRCA1 expr act inactive.
`COC(=O)C1CCN(C(=O)c2oc3c(Cl)cc(C)cc3c2C)CC1` gave RGS4 inhibitor inactive, p53 reactivation 16µM, PTHR1 ag inactive, LDHA inh inactive and BRCA1 expr act inconclusive.
CN1CC(=O)N/C1=N/C(=O)Nc1cccc(Cl)c1 was read as RGS4 inhibitor inactive.
Nc1nc2ccccc2n1/N=C/c1ccc2c(c1)OCO2 was read as RGS4 inhibitor inactive, p53 reactivation inactive, PTHR1 ag inactive, LDHA inh inactive and BRCA1 expr act 5.6µM.
Screening Cc1nc2cc(NC(C)C(=O)Nc3cc(Cl)ccc3Cl)ccc2o1 (configuration not stated) returned LDHA inh inactive.
CCc1ccc(NC(=O)N2CCCCCC2)cc1 was read as RGS4 inhibitor inactive, p53 reactivation inconclusive, PTHR1 ag inactive, LDHA inh inactive and BRCA1 expr act 7.1µM.
Screening COc1ccc(OCCn2c(=O)sc3ccccc32)cc1 returned RGS4 inhibitor inactive, p53 reactivation inactive, PTHR1 ag inactive, LDHA inh inactive and BRCA1 expr act 10µM.
`CC1=CC(=O)C2(CCCCC2)NC1` gave LDHA inh inactive.
COCC(=O)n1nc(NCc2ccccc2Cl)nc1NCc1ccccc1Cl was read as LDHA inh -49.
`Cc1cccnc1NC(=S)Nc1ccc(Cl)c(Cl)c1` gave RGS4 inhibitor inactive, p53 reactivation inactive, PTHR1 ag inactive, LDHA inh inactive and BRCA1 expr act inactive.
For COc1ccc(-c2nc(SC)n(C(=O)c3ccco3)n2)cc1 the results were RGS4 inhibitor inactive, p53 reactivation inconclusive, PTHR1 ag inactive, LDHA inh inactive and BRCA1 expr act 11.2µM.
`CCCCn1nc(NC(=O)CCC)c2cc3cc(OC)ccc3nc21` gave RGS4 inhibitor inactive, p53 reactivation inactive, PTHR1 ag inactive, LDHA inh inactive and BRCA1 expr act 13µM.
Screening CCCCn1nc(NC(=O)c2cccs2)c2cc3cc(OC)ccc3nc21 returned RGS4 inhibitor inactive, p53 reactivation inactive, PTHR1 ag inactive, LDHA inh inactive and BRCA1 expr act inactive.
Screening CC(C)=CC(=O)Nc1ccc(F)c(Cl)c1 returned LDHA inh inactive.
For CC(=O)Nc1cccc(NC(=O)c2cc3ccccc3o2)c1 the results were RGS4 inhibitor inactive, p53 reactivation inconclusive, PTHR1 ag inactive, LDHA inh inactive and BRCA1 expr act 8.9µM.
Screening c1ccc(-c2cn(CC3CCCCC3)nn2)cc1 returned RGS4 inhibitor inactive, PTHR1 ag inactive, LDHA inh inactive and BRCA1 expr act 5.6µM.
For COc1ccc(NC(=S)NNC(N)=O)cc1 the results were LDHA inh inactive.
For COc1ccc(-c2nn(-c3ccccc3)cc2CO)cc1 the results were RGS4 inhibitor inactive, p53 reactivation inactive, PTHR1 ag inactive, LDHA inh inactive and BRCA1 expr act inconclusive.
`CN(C(=O)c1cc2c(=O)n3ccccc3nc2n1C)C1CCCCC1` gave RGS4 inhibitor inactive, p53 reactivation inactive, PTHR1 ag inactive, LDHA inh inactive and BRCA1 expr act 1.4µM.
For Nn1c(COc2ccc(Cl)cc2)nc2ccccc2c1=O the results were RGS4 inhibitor inactive, p53 reactivation inconclusive, PTHR1 ag inactive, LDHA inh inactive and BRCA1 expr act 5.6µM.
O=C(Nc1nc2ccccc2s1)C1CCCc2ccccc21 (configuration not stated) was read as LDHA inh inactive.
`CC(=O)c1ccc(S(=O)(=O)Nc2cc(Cl)ccc2C(=O)N(C)C)cc1` gave LDHA inh inactive.
For COc1ccc(-c2csc(Nc3ncccc3C)n2)cc1OC the results were RGS4 inhibitor inactive, p53 reactivation inconclusive, PTHR1 ag inactive, LDHA inh inactive and BRCA1 expr act 2.8µM.
Screening CCN(CC)C(=O)CSC(=Nc1ccccc1F)NC#N returned RGS4 inhibitor inactive, p53 reactivation inconclusive, PTHR1 ag inactive, LDHA inh inactive and BRCA1 expr act 11.2µM.
O=C(NCCc1c[nH]c2ccccc12)c1cnc2n(c1=O)CCS2 was read as RGS4 inhibitor inactive, p53 reactivation inconclusive, PTHR1 ag inactive, LDHA inh inactive and BRCA1 expr act inactive.
For COC(=O)c1ccc(COC(=O)c2cccnc2Cl)cc1 the results were RGS4 inhibitor inactive, p53 reactivation inactive, PTHR1 ag inactive, LDHA inh inactive and BRCA1 expr act 13µM.
Screening O=C(Nc1ccc(C(=O)O)cc1)/C(=C\c1ccc2c(c1)OCO2)NC(=O)c1ccc(Br)o1 returned RGS4 inhibitor inconclusive, p53 reactivation inactive, PTHR1 ag inactive, LDHA inh inactive and BRCA1 expr act inactive.
Screening CC1(C(=O)O)CCCN1C(=O)c1ccc(Cl)cc1Cl (configuration not stated) returned PTHR1 ag inactive, LDHA inh inactive and BRCA1 expr act inactive.
For O=C(Cn1cnc2c(NCc3ccccc3)ncnc21)NCc1ccccn1 the results were RGS4 inhibitor inactive, p53 reactivation inactive, PTHR1 ag inactive, LDHA inh inactive and BRCA1 expr act inactive.

Screens from PubChem BioAssay.
